High-throughput results from PubChem.
MARV entry inh – inhibitors of Marburg virus binding or cell entry. AID 540276. Potency, µM (series often up to 37.8 µM), most hits filed as inhibitors. Marburg virus pseudotyped entry inhibition, cell reporter. 1.8% of 300,000 active; calls by dose curve; tested in HEK293 cells
HCV inhibitor – inhibitors of hepatitis C virus infection; Huh7.5.1 HCVcc-Cre infection, luciferase reporter, 44 h; Potency, µM (doses to about 41.8 µM), actives largely listed as inhibitors; AID 651820; 3.4% of 340,000 active; active = well fitted inhibition curve with a large enough effect; inconclusive = small, poorly fitted or top-dose-only effect, or another doubt; inactive = no such curve, though single readings can be large or run the other way
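A cell-based infection assay in which seeded cells (1,000 per well) receive test compound after 4 h, are inoculated with HCVcc-Cre at approximately 0.5 moi, and are incubated 44 h before luminescence detection.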
Cycloheximide cs – counter-screen hit for Shiga toxin inhibitors, cycloheximide | cell reporter, cycloheximide protein synthesis inhibition counterscreen | AID 2314 | 12% of 300,000 active | max response, %; in the data active = max response mostly above about 13%, no sharp cut-off; inactive = mostly below about 14%; note: read at 38.3 µM for the half of the compounds with a filed dose
FMDV antiviral – antivirals against foot and mouth disease virus; AID 1159524; Potency, µM (highest dose often 57.9 µM), most hits filed as inhibitors; 1.2% of 410,000 active; FMDV antiviral cell-based qHTS; calls by dose curve; tested in HEK293T cells; note: read-out not given here; nearly all actives have a fitted effect of over 45% in size
LASV entry inh – inhibitors of Lassa virus binding or cell entry | Lassa virus pseudotype entry inhibition, cell reporter | Potency, µM (top dose mostly 37.9 µM), usual class: inhibitors | 1.2% of 300,000 active; calls by dose curve; tested in HEK293 cells; note: nearly all actives have a fitted effect of over 50% in size
Shiga inhibitor – inhibitors of Shiga toxin in Vero cells; Vero cells, Shiga toxin protein synthesis inhibition reporter; inhibition, % at 38.7 µM; 9.2% of 290,000 active; AID 2315; in the data active = inhibition mostly above about 28%, no sharp cut-off; inactive = mostly below about 43%
Numbers stand for hits. Only some compounds are listed: those with a hit (about 13% of all), similar ones and a draw of the others.

Results for CC1Cc2ccccc2N1C(=O)c1ccc(N2CCCC2)c([N+](=O)[O-])c1 (configuration not stated) ?
MARV entry inh: inconclusive; HCV inhibitor: 13µM; Cycloheximide cs: inactive; FMDV antiviral: inconclusive; LASV entry inh: inconclusive; Shiga inhibitor: inactive

How did N#Cc1ccc(OCC(=O)N/N=C2\CCc3ccccc32)cc1 do in these assays?
MARV entry inh: inactive; HCV inhibitor: inactive; Cycloheximide cs: inactive; FMDV antiviral: inactive; LASV entry inh: inactive; Shiga inhibitor: inactive

How did CCS(=O)(=O)N1Cc2ccccc2CC1C(=O)Nc1ccc(C)cc1 (configuration not stated) do in these assays?
MARV entry inh: inactive; HCV inhibitor: inactive; Cycloheximide cs: inactive; FMDV antiviral: inactive; LASV entry inh: inactive; Shiga inhibitor: inactive

How did COc1ccc(NC(C)=O)cc1S(=O)(=O)Nc1ccc2c(c1)OCCO2 do in these assays?
MARV entry inh: inactive; HCV inhibitor: inactive; Cycloheximide cs: 24; FMDV antiviral: inactive; LASV entry inh: inactive; Shiga inhibitor: inactive

Results for CNC(CC(C)C)C(=O)NC1C(=O)NC(CC(N)=O)C(=O)NC2C(=O)NC3C(=O)NC(C(=O)NC(C(=O)O)c4cc(O)cc(O)c4-c4cc3ccc4O)C(O)c3ccc(c(Cl)c3)Oc3cc2cc(c3OC2OC(CO)C(O)C(O)C2OC2C[C@](C)(N)C(O)C(C)O2)Oc2ccc(cc2Cl)C1O (some centres not stated) ?
HCV inhibitor: inactive; FMDV antiviral: inactive

How did O=C(Nn1c(Cc2ccccc2)nc2ccccc2c1=O)c1c(O)c2cccc3c2n(c1=O)CCC3 do in these assays?
HCV inhibitor: inactive; Cycloheximide cs: inactive; FMDV antiviral: inactive; Shiga inhibitor: inactive

How did CC(=O)OCC(=O)Nc1ccc(N=Nc2ccccc2)cc1 do in these assays?
MARV entry inh: inactive; HCV inhibitor: inactive; Cycloheximide cs: 38; FMDV antiviral: inactive; LASV entry inh: inconclusive; Shiga inhibitor: inactive

What do the screens show for `O=C1CN(C(=O)OCc2ccccc2)c2ccccc2N1`?
MARV entry inh: inactive; HCV inhibitor: inactive; Cycloheximide cs: 26; FMDV antiviral: inactive; LASV entry inh: inactive; Shiga inhibitor: inactive

What do the screens show for `COc1ccc2c(c1)NC(c1ccc(N(C)C)cc1)c1cccn1-2` (configuration not stated)?
MARV entry inh: inconclusive; HCV inhibitor: inactive; Cycloheximide cs: 25; FMDV antiviral: inactive; LASV entry inh: inactive; Shiga inhibitor: 79

What do the screens show for `O=C(NNc1nc2ccccc2o1)c1ccccc1`?
MARV entry inh: inconclusive; HCV inhibitor: inactive; Cycloheximide cs: 30; FMDV antiviral: inconclusive; LASV entry inh: inconclusive; Shiga inhibitor: 56

How did COc1ccc(NC(=O)c2cc3c(=O)n(Cc4cccs4)ccc3nc2C)cc1 do in these assays?
FMDV antiviral: inactive; LASV entry inh: inactive

How did O=C1CN(C(=O)c2ccccc2F)c2ccccc2N1 do in these assays?
MARV entry inh: inactive; HCV inhibitor: inactive; Cycloheximide cs: inactive; LASV entry inh: inactive; Shiga inhibitor: inactive

What do the screens show for `CCOc1ccccc1NC(=O)C1CCCCN1S(=O)(=O)c1ccccc1` (configuration not stated)?
MARV entry inh: inconclusive; HCV inhibitor: inconclusive; FMDV antiviral: inactive; LASV entry inh: inconclusive

Results for CCN(Cc1ccccc1)S(=O)(=O)c1ccc(C(=O)N(CCCN(C)C)c2nc3c(F)cccc3s2)cc1 ?
MARV entry inh: 8.9µM; HCV inhibitor: inactive; Cycloheximide cs: inactive; FMDV antiviral: inactive; LASV entry inh: inconclusive; Shiga inhibitor: inactive

How did CN(C(=O)c1ccco1)c1nc(-c2ccccc2)cs1 do in these assays?
HCV inhibitor: inactive; Cycloheximide cs: 38.4; FMDV antiviral: inactive; Shiga inhibitor: 35.9

How did COc1cc(NC(=O)c2ccccc2-n2cnnn2)cc(OC)c1 do in these assays?
MARV entry inh: inconclusive; HCV inhibitor: inactive; FMDV antiviral: inactive; LASV entry inh: inactive

Results for CCOc1ccc(NC(=O)Nc2cccnc2)cc1 ?
MARV entry inh: inactive; HCV inhibitor: inactive; Cycloheximide cs: 24.9; FMDV antiviral: inactive; LASV entry inh: inactive; Shiga inhibitor: 60.0

What do the screens show for `O=C(Nc1ccccc1)C1CCN(S(=O)(=O)c2cccs2)CC1`?
HCV inhibitor: inactive; FMDV antiviral: inactive

Results for CC/C(=N\NC(=O)c1ccc(N(C)C)cc1)c1ccccc1 ?
MARV entry inh: inactive; HCV inhibitor: inactive; Cycloheximide cs: inactive; FMDV antiviral: inactive; LASV entry inh: inactive; Shiga inhibitor: 32.8

What do the screens show for `O=C(CSc1nc2ccccc2c(=O)n1-c1ccccc1)NCc1ccco1`?
MARV entry inh: inactive; HCV inhibitor: inactive; Cycloheximide cs: 42; FMDV antiviral: inactive; LASV entry inh: inactive; Shiga inhibitor: inactive

How did N#Cc1cccc(C(c2nnnn2CCc2ccccc2)N2CCN(C3CCCCC3)CC2)c1 (configuration not stated) do in these assays?
MARV entry inh: inconclusive; HCV inhibitor: inconclusive; Cycloheximide cs: inactive; LASV entry inh: inactive; Shiga inhibitor: inactive

Results for CSc1ccccc1OCc1cc(C(=O)N2CCCC2c2nonc2C)no1 (configuration not stated) ?
MARV entry inh: inactive; HCV inhibitor: inconclusive; Cycloheximide cs: 48; FMDV antiviral: inactive; LASV entry inh: inactive; Shiga inhibitor: 91

Results for O=C(c1ccco1)N1CCN(C(c2ccc(Cl)cc2)c2nnnn2CC2CCCO2)CC1 (configuration not stated) ?
MARV entry inh: inactive; HCV inhibitor: inactive; Cycloheximide cs: inactive; FMDV antiviral: inactive; LASV entry inh: inactive; Shiga inhibitor: inactive

Results for O=C(CN1CC(=O)Oc2ccccc21)OCC(=O)c1cccc(Br)c1 ?
MARV entry inh: inactive; HCV inhibitor: inactive; Cycloheximide cs: 17.7; FMDV antiviral: inactive; LASV entry inh: inactive; Shiga inhibitor: inactive

What do the screens show for `Cc1c(C(=O)O)nnn1-c1ccccc1`?
MARV entry inh: inactive; HCV inhibitor: inactive; Cycloheximide cs: inactive; FMDV antiviral: inactive; LASV entry inh: inactive; Shiga inhibitor: inactive

Results for C/C(=N\NC(=O)Nc1ccccc1)c1ccccc1 ?
MARV entry inh: inconclusive; HCV inhibitor: inactive; Cycloheximide cs: 20.1; FMDV antiviral: inactive; LASV entry inh: inactive; Shiga inhibitor: inactive

What do the screens show for `COC(=O)c1ccc(N2CCN(c3ccccc3)CC2)c(N)c1`?
HCV inhibitor: inactive; Cycloheximide cs: 16; FMDV antiviral: inactive; Shiga inhibitor: inactive

Results for Cc1c(/C=N/NC(=O)c2cccs2)c2ccccc2n1Cc1ccccc1Cl ?
MARV entry inh: 2.9µM; HCV inhibitor: inconclusive; Cycloheximide cs: 23; FMDV antiviral: inactive; LASV entry inh: 4.1µM; Shiga inhibitor: 30

What do the screens show for `CC(C)(C)C(=O)NC(=S)Nc1ccccn1`?
MARV entry inh: inactive; HCV inhibitor: inactive; Cycloheximide cs: inactive; FMDV antiviral: inactive; LASV entry inh: inactive; Shiga inhibitor: inactive

Results for CN1CCC(N(C)S(=O)(=O)c2ccc(NC(=O)COc3ccc(Br)cc3Cl)cc2)CC1 ?
MARV entry inh: 8.9µM; HCV inhibitor: 10µM; FMDV antiviral: inactive; LASV entry inh: 6.3µM

How did c1ccc2c(c1)Cc1cc3ccccc3nc1-2 do in these assays?
MARV entry inh: inconclusive; HCV inhibitor: inactive; Cycloheximide cs: 26; FMDV antiviral: inactive; LASV entry inh: inconclusive; Shiga inhibitor: 62

Results for CN(C)c1ccc(NC(=O)CSc2nnc(-c3ccco3)c(-c3ccco3)n2)cc1 ?
MARV entry inh: inactive; HCV inhibitor: inactive; Cycloheximide cs: inactive; FMDV antiviral: inactive; LASV entry inh: inconclusive; Shiga inhibitor: inactive

What do the screens show for `CCCC(C(=O)NCC1CCCO1)N(Cc1ccco1)C(=O)CNS(=O)(=O)c1ccc(F)cc1` (configuration not stated)?
MARV entry inh: inactive; HCV inhibitor: inactive; Cycloheximide cs: inactive; FMDV antiviral: inactive; LASV entry inh: inactive; Shiga inhibitor: inactive

What do the screens show for `Cc1nc(C(=O)NNC(=O)Nc2ccccc2)cs1`?
MARV entry inh: inactive; HCV inhibitor: inactive; Cycloheximide cs: 12.6; FMDV antiviral: inactive; LASV entry inh: inactive; Shiga inhibitor: inactive

How did Cc1ccc(NC(=O)c2cc(S(=O)(=O)N3CCOCC3)ccc2F)c(C)c1 do in these assays?
MARV entry inh: inactive; HCV inhibitor: inactive; Cycloheximide cs: 23.5; FMDV antiviral: inactive; LASV entry inh: inactive; Shiga inhibitor: inactive
